Assay outcomes deposited in PubChem BioAssay by The Scripps Research Institute Molecular Screening Center.
Rows were chosen to be rich in hits. Some 2.4% of all compounds tested hit in one or more screens of this group.
CHRM1 antagonist – antagonists of human M1 muscarinic receptor. P11229. CHO-K1 hM1, Fluo-8 calcium fluorescence, ACh EC80 antagonist. inhibition, % at 3 µM. actives 1.3% (n = 360,000);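 active means percent inhibition above its own plate's cutoff, namely the mean of that plate's compound wells plus 3 SD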;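 further: peak over basal fluorescence ratio during 140 s after agonist addition; 0% = ACh EC80 plus DMSO and 100% = DMSO alone without agonist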
Target sequence (P11229 whole entry, looked up): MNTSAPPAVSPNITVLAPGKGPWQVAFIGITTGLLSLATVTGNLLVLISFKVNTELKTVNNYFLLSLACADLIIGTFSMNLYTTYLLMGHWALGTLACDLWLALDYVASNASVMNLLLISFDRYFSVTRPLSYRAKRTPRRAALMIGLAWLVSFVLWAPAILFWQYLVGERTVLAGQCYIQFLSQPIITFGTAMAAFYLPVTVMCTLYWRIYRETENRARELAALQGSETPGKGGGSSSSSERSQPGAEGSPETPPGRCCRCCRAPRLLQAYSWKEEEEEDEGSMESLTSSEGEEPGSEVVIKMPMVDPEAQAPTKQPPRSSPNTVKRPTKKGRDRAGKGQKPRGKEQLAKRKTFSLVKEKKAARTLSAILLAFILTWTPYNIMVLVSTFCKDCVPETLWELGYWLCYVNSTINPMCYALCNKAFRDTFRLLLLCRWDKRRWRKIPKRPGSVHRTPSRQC
M1 PAM – positive allosteric modulators of human M1 muscarinic receptor | P11229 | CHO-K1 hM1, Fluo-8 calcium fluorescence, ACh EC20; 0% = ACh EC20, 100% = maximal ACh | activation, % at 3 µM | actives 0.088% (n = 360,000) | AID 588819; in the data active means activation above about 19%, passing the limit was not always enough
M1 ag parental – nonselective activator or artifact in parental CHO-K1 cells. activation, % at 3 µM. actives 0.48% (n = 360,000). AID 602248. Fluo-8 calcium fluorescence; scaled to maximal ATP response, vehicle zero; in the data active means activation above about 15%;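 further: untransfected CHO-K1 host cells lacking M1 receptor as counterscreen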
M1 PAM parental – nonselective activator or artifact in parental CHO-K1 calcium assay | ATP EC20, Fluo-8 calcium fluorescence; 0% at ATP EC20, 100% at ATP max | activation, % at 3 µM | actives 0.02% (n = 360,000) | AID 602247;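 active means activation above the run cutoff, the mean activation of all test compounds plus 3 SD, cut at about 40% in these data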;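 further: peak over basal fluorescence ratio in a 140 s read after ATP addition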
CHRM1 agonist – agonists of human M1 muscarinic receptor. P11229. CHO-K1 hM1, Fluo-8 calcium fluorescence, agonist mode; 0% DMSO, 100% acetylcholine EC100. activation, % at 3 µM. actives 0.33% (n = 360,000). AID 588814;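 active means activation above the run's mean compound activation plus 3 SD, cut at about 16% in these data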;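 further: peak over basal fluorescence ratio within a 140 s kinetic read after compound addition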
CHO-K1 Ca antag – M1 antagonist counterscreen hit in parental CHO-K1 cells; ATP-induced calcium, Fluo-8 fluorescence; inhibition, % at 3 µM; actives 0.6% (n = 360,000); AID 602250;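 active means inhibition above a per-plate cutoff, the plate's mean sample inhibition plus 3 SD, cut at about 24% in these data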;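 further: 0% = DMSO plus EC80 ATP and 100% = DMSO alone without ATP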
The depositor's hits bear a star; ! = a repeat was not active.

SMILES | CHRM1 antagonist | M1 PAM | M1 ag parental | M1 PAM parental | CHRM1 agonist | CHO-K1 Ca antag
CC(C)CNC(=O)CSc1nc(-c2cccs2)cc(C(F)(F)F)n1 | -15.0 | -4.1 | -0.6 | -5.9 | -3.4 | 23.9*
CC(Oc1ccccc1)C(=O)Nc1ccc(NC(=O)c2ccccc2)cc1 (stereo not drawn) | 15.2 | 0.4 | 0.2 | -13.2 | -1.3 | 16.8
COCCN(C(=S)Nc1cc(C)cc(C)c1)C(C)c1ccco1 (stereo not drawn) | 0.4 | 25.7* | 0.5 | 19.1 | -3.3 | -11.0
CCOC(=O)c1cccc(NC(=O)C2CCN(S(=O)(=O)c3cccs3)CC2)c1 | -1.8 | -1.9 | 5.1 | 0.7 | -1.6 | 2.5
O=C(C1CCN(c2ncnc3c2nc2n3CCCCC2)CC1)N1CCN(c2ccc(F)cc2)CC1 | -0.7 | -6.9 | 4.0 | 12.2 | 30.1* | -8.2
COc1cc(C(O)c2nc(/C=C/c3ccc(C(F)(F)F)cc3)cs2)ccc1F (stereo not drawn) | -11.8 | 4.5 | 0.5 | 18.7 | -3.0 | -24.5
O=C(CNC(=O)c1ccc(Br)o1)NC12CC3CC(CC(C3)C1)C2 | 5.8 | 15.2 | 1.2 | -1.0 | 4.1 | -5.9
COc1cccc(CN2CCC2(C)C(=O)Nc2cccc3cccnc23)c1F (stereo not drawn) | -8.3 | 9.5 | -0.7 | 10.3 | -1.0 | -9.4
CC1CCN(CC(=O)Nc2ccc3c(c2)OCO3)CC1 | -8.1 | 7.4 | 17.1* | 4.6 | -7.6 | 3.1
CC(=O)c1c(C)[nH]c(C(=O)COC(=O)C2CC2)c1C | -13.8 | 12.5 | 0.7 | 8.1 | -1.4 | -4.3
Cc1ccc(NC(=O)Nc2ccc(F)cc2)cc1Cl | 10.5 | -19.8 | 11.7 | -6.0 | 2.5 | 25.8*
CN1CCN(S(=O)(=O)c2ccc3c(c2)C(C)(C)C(=O)N3C)CC1 | 5.7 | -1.1 | 0.2 | -5.2 | -1.2 | 24.6*
Cc1ccc(-c2nc(CSCC(=O)N3CCN(c4ccccn4)CC3)c(C)o2)cc1 | 32.7* | -26.9 | 9.4 | 4.4 | -3.3 | 0.8
O=C(Nc1ccc(S(=O)(=O)N2CCCC2)cc1)c1ccccc1 | 5.3 | 1.2 | 1.1 | 4.3 | -4.2 | 6.3
CCN(CC)c1ccc(/C=C/c2ccc3ccc(OC)cc3[n+]2CC)cc1 | 48.2* | -14.1 | 11.0 | -25.3 | 3.2 | 56.9*
O=C(NCc1ccc(Cl)cc1)c1ccc(Cl)cc1[N+](=O)[O-] | -16.2 | 11.2 | 0.1 | 7.6 | -1.1 | -2.5
COc1ccc([C@H]2CC(=O)C=C(c3ccnc4ccc(Cl)cc34)C2)cc1 | 24.4 | -10.0 | 9.2 | 9.1 | 2.4 | 2.8
CCN1C(=NCCN2CCOCC2)N[C@@H](c2ccccc2)C(C(=O)OC)=C1C | 4.6 | -10.1 | -0.6 | -21.3 | -9.7 | 26.0*
N#C/C(=C\c1c(F)cccc1Cl)C(=O)NC1CC1 | 3.3 | 4.6 | 1.8 | -5.5 | -4.8 | 0.8
c1ccc2c(c1)NCC1CCCN21 (stereo not drawn) | -4.9 | -0.4 | 0.5 | 1.0 | -8.9 | 1.7
CC1=C(C)CC(C(=O)NC2CCN(C(C)C)CC2)C(C(=O)O)C1 (stereo not drawn) | 49.7* | -22.0 | 0.3 | -28.1 | -5.9 | 18.4
O=C(NCCc1ccccc1)c1nc(-c2cccs2)no1 | -5.5 | 7.5 | 0.2 | 4.0 | -9.7 | 26.3*
O=C1NC(=S)S/C1=C\c1cc(Cl)cc(Cl)c1O | 36.1* | -12.6 | 37.2* | 0.1 | 40.1* | 14.5
CCc1ccc(NC(=O)c2nc(S(=O)(=O)Cc3ccccc3)ncc2Cl)cc1 | 30.9 | -12.0 | 0.8 | -15.7 | -5.1 | 30.2*
COc1ccc(C2CC(=O)C=C(O)C2)cc1 (stereo not drawn) | -4.8 | 8.8 | 0.6 | 22.3 | -4.7 | -9.4
SMILES | CHRM1 antagonist | M1 PAM | M1 ag parental | M1 PAM parental | CHRM1 agonist | CHO-K1 Ca antag
COc1ccc(C(=O)NCC(c2ccco2)N2CCc3ccccc32)c(OC)c1 (stereo not drawn) | -10.5 | 2.3 | -0.5 | 47.6* | -6.2 | -20.2
COC(=O)c1cccc(C23CC4(C2)[C@H](CN(C)[C@@H]4c2ccccc2)C3c2ccccc2)c1 (stereo partly drawn) | 63.6* | -39.0 | -0.6 | 0.5 | -13.7 | -12.0
Cc1noc(C)c1S(=O)(=O)Nc1ccc(C(C)C)cc1 | 32.9 | -21.8 | 1.9 | 22.5 | -5.0 | -9.9
N#C/C(=C/c1ccc(N2CCOCC2)o1)C(=O)NC1CCCCC1 | 1.9 | 2.9 | 6.6 | 13.2 | 10.4 | -7.3
COc1ccc(C(=O)COC(=O)CCCC(=O)NC2CCCCC2)cc1 | -2.5 | 2.1 | 0.8 | 0.2 | -1.9 | -2.3
Cc1cc(N2CCN(c3ccccn3)CC2)n2nc(C)nc2n1 | -2.5 | 5.7 | -0.1 | -3.7 | -1.5 | 11.8
C/C(=N\OCC(=O)OC(C)C(=O)Nc1ccc(C(N)=O)cc1)c1ccc2c(c1)OCO2 (stereo not drawn) | 9.1 | -4.6 | 8.4 | -18.5 | 3.2 | 19.0
CNCCC1Sc2ccccc2Oc2ccccc21 (stereo not drawn) | -6.6 | -6.7 | 0.9 | 31.5 | -13.8 | -17.1
COc1cccc(N(C(=O)c2ccco2)C(C(=O)NC2CCCC2)c2cccnc2)c1 (stereo not drawn) | 14.8 | -2.5 | 0.0 | -7.5 | -0.4 | 24.0*
COC(=O)C1=C(C)NC(C)=C([N+](=O)[O-])C1c1ccccc1C(F)(F)F (stereo not drawn) | -17.0 | -3.1 | 0.1 | 7.9 | -3.4 | 34.8*!
COc1ccc2nc(C)cc(NCc3ccc(F)cc3)c2c1 | 28.7* | -10.2 | 3.8 | 15.7 | 2.4 | 4.5
CC(=O)c1cccc(NC(=O)c2cccc3c(-c4cccc(C(N)=O)c4)coc23)c1 | 20.4 | -13.4 | 11.4 | 3.3 | 4.7 | 1.3
CCC1CCCCN1CCCNC(=O)CNC(=O)c1nn(-c2ccc(OC)cc2)c(=O)c2ccccc12 (stereo not drawn) | 39.9* | -27.1 | 0.1 | -2.2 | -11.1 | -11.8
CCN(c1ccccc1)S(=O)(=O)c1cc(C(=O)NCC(c2ccc(OC)cc2)N(C)C)ccc1C (stereo not drawn) | 54.5* | -10.4 | 1.7 | 15.0 | 35.5* | -15.9
Cc1c(S(=O)(=O)Nc2ccc(Br)cc2)c(=O)n(C)c(=O)n1C | 30.2* | -15.0 | 7.2 | 10.3 | -4.1 | 7.4
O=C(c1ccccc1)c1nn(-c2ccc(Cl)cc2)c(=O)cc1C(F)(F)F | 22.6 | -19.8 | 19.1* | 4.9 | -4.6 | 5.5
CCc1c(C(=O)NNC(=S)Nc2ccc(S(=O)(=O)Nc3ncccn3)cc2)csc1C | -26.0 | 20.2 | 0.1 | 18.0 | -0.5 | -8.2
COCCNC(=O)CCC1CCN(Cc2ccc(-c3ccccc3)cc2)CC1 | 99.1* | -28.0 | -0.5 | -6.2 | -9.5 | 12.1
COc1cccc(NC(=O)CN(C)C(=O)c2c(C)nn(-c3ccccc3)c2Cl)c1 | -10.6 | 7.7 | 0.5 | -1.6 | -1.8 | -24.7
CCn1c(COc2ccc(C)cc2)nnc1SCc1ccc(C#N)cc1 | -1.8 | 1.1 | 0.1 | 7.9 | -7.8 | -26.5
COc1ccc(S(=O)(=O)N2CCN(C3CCN(Cc4ccccc4)CC3)CC2)cc1 | 52.7* | -20.0 | -0.8 | 13.5 | -6.3 | -9.3
